# In all, about 5,500 compounds went through this assay and about 2,000 (36%) were called active. Roughly 18% stayed inconclusive and do not appear here. The list shows a part of the results. Values without a mark were called inactive. Cut-off read from the data, not from the text of the source: active = normalized growth mostly below about 0.91 (no sharp cut-off); inconclusive = no clear call, values can overlap the other calls; inactive = mostly above about 0.92.
# Assay: chemical genetic growth profiling, strain panel (AID 1159580);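 note: tested at 20 µM; growth read once vehicle control cultures reached saturation at 30 °C; 1 = growth at the plate median or of vehicle wells; lower values mean less growth of the strain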
# Conditions: S. cerevisiae deletion strains, growth OD
structure (smiles),measurement,setting,value
C/C(=N/NC(=S)NCC(C)(C)C)c1cc(F)cc(Cl)c1O,normalized growth,"locus YAR019C, strain CDC15, hits give low values",0.963
same,normalized growth,"locus YBL105C, strain PKC1, hits give low values",0.961
same,normalized growth,"locus YBR135W, strain CKS1, hits give low values",0.956
same,normalized growth,"locus YBR136W, strain MEC1, hits give low values",0.959
same,normalized growth,"locus YBR160W, strain CDC28, hits give low values",0.97
same,normalized growth,"locus YDL017W, strain CDC7, hits give low values",0.953
same,normalized growth,"locus YDL028C, strain MPS1, hits give low values",0.959
same,normalized growth,"locus YDL101C, strain DUN1, hits give low values",0.967
same,normalized growth,"locus YDL108W, strain KIN28, hits give low values",0.972
same,normalized growth,"locus YDL132W, strain cdc53, hits give low values",0.98
same,normalized growth,"locus YDL214C, strain PRR2, hits give low values",0.942
same,normalized growth,"locus YDR052C, strain DBF4, hits give low values",0.971
same,normalized growth,"locus YDR054C, strain cdc34, hits give low values",0.976
same,normalized growth,"locus YDR226W, strain ADK1, hits give low values",0.965
same,normalized growth,"locus YDR477W, strain SNF1, hits give low values",0.928
same,normalized growth,"locus YER123W, strain YCK3, hits give low values",0.928
same,normalized growth,"locus YER133W, strain GLC7, hits give low values",0.955
same,normalized growth,"locus YFL009W, strain cdc4, hits give low values",0.966
same,normalized growth,"locus YFL029C, strain CAK1, hits give low values",0.953
same,normalized growth,"locus YFR003C, strain YPI1, hits give low values",0.963
same,normalized growth,"locus YFR019W, strain FAB1, hits give low values",0.992
same,normalized growth,"locus YFR028C, strain CDC14, hits give low values",0.961
same,normalized growth,"locus YGR040W, strain KSS1, hits give low values",0.922
same,normalized growth,"locus YGR052W, strain FMP48, hits give low values",0.938
same,normalized growth,"locus YGR092W, strain DBF2, hits give low values",0.716
same,normalized growth,"locus YHR030C, strain SLT2, hits give low values",0.681 (active)
same,normalized growth,"locus YHR079C, strain IRE1, hits give low values",0.784
same,normalized growth,"locus YHR082C, strain KSP1, hits give low values",0.964
same,normalized growth,"locus YHR205W, strain SCH9, hits give low values",0.941
same,normalized growth,"locus YIL147C, strain SLN1, hits give low values",0.963
same,normalized growth,"locus YJL095W, strain BCK1, hits give low values",0.852
same,normalized growth,"locus YJL128C, strain PBS2, hits give low values",0.952
same,normalized growth,"locus YJL157C, strain FAR1, hits give low values",0.936
same,normalized growth,"locus YJR016C, strain ILV3, hits give low values",0.961
same,normalized growth,"locus YJR066W, strain TOR1 (second series), hits give low values",0.868
same,normalized growth,"locus YJR066W, strain TOR1, hits give low values",0.894
same,normalized growth,"locus YKL048C, strain ELM1, hits give low values",0.946
same,normalized growth,"locus YKL067W, strain YNK1, hits give low values",0.962
same,normalized growth,"locus YKL101W, strain HSL1, hits give low values",0.923
same,normalized growth,"locus YKL193C, strain SDS22, hits give low values",0.966
same,normalized growth,"locus YKL203C, strain TOR2, hits give low values",0.94
same,normalized growth,"locus YLR113W, strain HOG1, hits give low values",0.735 (active)
same,normalized growth,"locus YLR133W, strain CKI1, hits give low values",0.884
same,normalized growth,"locus YLR403W, strain SFP1, hits give low values",0.837
same,normalized growth,"locus YML070W, strain DAK1, hits give low values",0.941
same,normalized growth,"locus YMR001C, strain CDC5, hits give low values",0.961
same,normalized growth,"locus YMR205C, strain PFK2 (second series), hits give low values",0.939
same,normalized growth,"locus YMR277W, strain FCP1, hits give low values",0.96
same,normalized growth,"locus YNL006W, strain LST8, hits give low values",0.972
same,normalized growth,"locus YNL020C, strain ARK1, hits give low values",0.837
same,normalized growth,"locus YNL161W, strain CBK1, hits give low values",0.956
same,normalized growth,"locus YNL183C, strain NPR1, hits give low values",0.947
same,normalized growth,"locus YNL207W, strain RIO2, hits give low values",0.962
same,normalized growth,"locus YNL222W, strain SSU72, hits give low values",0.959
same,normalized growth,"locus YNL307C, strain MCK1 (second series), hits give low values",0.883
same,normalized growth,"locus YOL078W, strain AVO1, hits give low values",0.974
same,normalized growth,"locus YOL136C, strain PFK27, hits give low values",0.948
same,normalized growth,"locus YOR061W, strain CKA2, hits give low values",0.869
same,normalized growth,"locus YOR119C, strain RIO1, hits give low values",0.984
same,normalized growth,"locus YOR231W, strain MKK1, hits give low values",0.837
same,normalized growth,"locus YOR329C, strain SCD5, hits give low values",0.964
same,normalized growth,"locus YPL031C, strain PHO85, hits give low values",0.915
same,normalized growth,"locus YPL153C, strain RAD53, hits give low values",0.913
same,normalized growth,"locus YPL204W, strain HRR25, hits give low values",0.92
same,normalized growth,"locus YPL209C, strain IPL1, hits give low values",0.959
same,normalized growth,"locus YPL256C, strain CLN2, hits give low values",0.782 (active)
same,normalized growth,"locus YPR025C, strain CCL1, hits give low values",0.965
same,normalized growth,"locus YPR106W, strain ISR1, hits give low values",0.989
same,normalized growth,"locus YPR111W, strain DBF20, hits give low values",0.968
same,normalized growth,"strain NNK1, hits give low values",0.973
same,normalized growth,"strain TSCII, hits give low values",0.956

# From PubChem BioAssay AID1159580 (chemical genetic matrix, 2015)
